# From PubChem BioAssay AID720 (The Scripps Research Institute Molecular Screening Center, 2007)
# In all, about 97,000 compounds went through this assay and about 140 (0.14%) were called active. The entries come from a sample that favours actives as a whole. Unmarked numbers belong to inactive results.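 The calls were made as follows: active = inhibition above the screen-wide mean inhibition plus 3 SD (cut at about 15% in these data); inactive = the rest.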
# Target: Ephrin type-B receptor 4 (Homo sapiens) (UniProt P54760)
# Sequence (P54760 whole entry, looked up): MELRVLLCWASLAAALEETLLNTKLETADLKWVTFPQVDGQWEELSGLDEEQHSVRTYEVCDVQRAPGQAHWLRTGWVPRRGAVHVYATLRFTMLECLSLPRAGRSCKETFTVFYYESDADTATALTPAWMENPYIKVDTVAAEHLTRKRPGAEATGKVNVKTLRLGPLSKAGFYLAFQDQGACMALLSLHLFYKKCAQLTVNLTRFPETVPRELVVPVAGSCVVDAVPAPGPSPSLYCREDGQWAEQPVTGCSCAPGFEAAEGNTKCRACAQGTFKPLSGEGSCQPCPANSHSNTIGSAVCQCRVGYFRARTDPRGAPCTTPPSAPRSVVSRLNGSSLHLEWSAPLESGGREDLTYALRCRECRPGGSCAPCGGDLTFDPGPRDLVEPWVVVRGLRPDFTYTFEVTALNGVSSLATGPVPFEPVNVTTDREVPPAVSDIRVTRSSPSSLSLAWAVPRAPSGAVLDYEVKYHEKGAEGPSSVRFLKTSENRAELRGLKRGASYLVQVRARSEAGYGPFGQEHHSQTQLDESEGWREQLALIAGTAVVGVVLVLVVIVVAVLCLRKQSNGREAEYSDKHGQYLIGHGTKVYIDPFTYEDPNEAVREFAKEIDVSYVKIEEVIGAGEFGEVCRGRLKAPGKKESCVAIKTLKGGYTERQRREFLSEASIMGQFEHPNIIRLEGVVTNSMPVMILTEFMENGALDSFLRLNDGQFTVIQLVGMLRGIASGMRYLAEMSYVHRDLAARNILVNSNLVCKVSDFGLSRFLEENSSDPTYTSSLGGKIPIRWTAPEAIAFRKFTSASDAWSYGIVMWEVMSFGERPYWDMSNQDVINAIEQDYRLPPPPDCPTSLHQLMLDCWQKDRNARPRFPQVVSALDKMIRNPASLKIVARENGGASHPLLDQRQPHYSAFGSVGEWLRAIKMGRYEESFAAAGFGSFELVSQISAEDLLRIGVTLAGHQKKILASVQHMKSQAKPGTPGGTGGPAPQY
# Experiment: EphB4-ephrin-B2 interaction antagonists, primary screen, biochemical, TNYL-RAW peptide probe, fluorescence polarization (AID 720);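 also: 0% = DMSO wells and 100% = excess unlabeled TNYL-RAW peptide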
# Conditions: EphB4 LBD / TNYL-RAW-Alexa532 peptide, at 7 µM, hits give high values
row,Structure (SMILES),inhibition
1,CCc1cccc2c(C#N)cn(CC(=O)N3CCOCC3)c12,21.5% (active)
2,CC(=O)Nc1ccccc1C(=O)OCC(=O)c1cccc2ccccc12,-0.92%
3,CCC(=O)CC(c1ccc([N+](=O)[O-])cc1)c1c(O)c2ccccc2oc1=O (stereo not given),0.56%
4,OC(Cn1c2ccccc2c2ccccc21)C[n+]1ccccc1 (stereo not given),-2.91%
5,CC(=O)c1ccc(OC(NC(=O)Cc2ccccc2)C(Cl)(Cl)Cl)cc1 (stereo not given),0.16%
